Reference: article PMC7862700, “An all-to-all approach to the identification of sequence-specific readers for epigenetic DNA modifications on cytosine”

Legend:
Assay in all cases: DAPPL (digital affinity profiling via proximity ligation, sequencing); 10 mM Tris-HCl pH 7.5, 50 mM NaCl, 1 mM DTT, 4% glycerol, room temperature, 30 min; GST-TFs on glutathione beads, 16-mer random dsDNA library, 0.1% formaldehyde crosslink after washing; high values mean tight binding
Conditions in all cases: protein: recombinant; tags: N-terminal GST; dsDNA, one strand shown
FLI1 = molecular target: T1, FLI1 (Homo sapiens, UniProt Q01543 1-452)
T1 sequence: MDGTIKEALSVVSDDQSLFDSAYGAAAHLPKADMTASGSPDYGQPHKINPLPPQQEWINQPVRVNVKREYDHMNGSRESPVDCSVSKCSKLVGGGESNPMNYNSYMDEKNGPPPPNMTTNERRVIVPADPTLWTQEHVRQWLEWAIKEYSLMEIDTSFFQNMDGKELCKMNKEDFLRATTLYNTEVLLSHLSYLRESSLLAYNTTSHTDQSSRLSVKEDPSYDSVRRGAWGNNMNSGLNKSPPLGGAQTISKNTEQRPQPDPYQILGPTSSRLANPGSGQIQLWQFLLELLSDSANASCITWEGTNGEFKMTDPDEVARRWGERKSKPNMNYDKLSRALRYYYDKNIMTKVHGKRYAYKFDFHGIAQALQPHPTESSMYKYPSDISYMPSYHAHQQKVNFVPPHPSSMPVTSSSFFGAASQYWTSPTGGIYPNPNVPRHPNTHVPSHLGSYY
Method in brief: (§1)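 Human transcription factors were made in yeast as GST fusions, captured on glutathione beads and barcoded with DNA. With a tag-only sample included, the pool was incubated with 200 nmole of a random double-stranded 16-mer DNA library in Tris/NaCl/DTT/glycerol buffer at room temperature for 30 min, then crosslinked with 0.1% formaldehyde after washing, ligated by proximity, amplified and sequenced. For binding signal, each hexamer's read frequency for a factor is divided by its frequency for the tag-only sample.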

ELK1 = molecular target: T2, ELK1 (Homo sapiens, UniProt P19419 1-428)
T2 sequence: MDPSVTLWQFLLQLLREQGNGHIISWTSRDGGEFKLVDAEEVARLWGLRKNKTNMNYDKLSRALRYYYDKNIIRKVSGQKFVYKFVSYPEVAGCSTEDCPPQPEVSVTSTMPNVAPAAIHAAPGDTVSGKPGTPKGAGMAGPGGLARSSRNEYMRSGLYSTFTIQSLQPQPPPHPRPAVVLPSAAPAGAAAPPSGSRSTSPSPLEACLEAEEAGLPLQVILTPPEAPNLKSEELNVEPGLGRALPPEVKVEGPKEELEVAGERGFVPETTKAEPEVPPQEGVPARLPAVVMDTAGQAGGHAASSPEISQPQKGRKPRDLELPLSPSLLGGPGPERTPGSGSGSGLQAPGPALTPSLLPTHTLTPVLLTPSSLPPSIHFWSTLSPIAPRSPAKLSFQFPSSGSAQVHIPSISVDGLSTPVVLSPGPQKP
Method in brief: as §1

ERG = molecular target: T3, ERG (Homo sapiens, UniProt P11308 1-479)
T3 sequence: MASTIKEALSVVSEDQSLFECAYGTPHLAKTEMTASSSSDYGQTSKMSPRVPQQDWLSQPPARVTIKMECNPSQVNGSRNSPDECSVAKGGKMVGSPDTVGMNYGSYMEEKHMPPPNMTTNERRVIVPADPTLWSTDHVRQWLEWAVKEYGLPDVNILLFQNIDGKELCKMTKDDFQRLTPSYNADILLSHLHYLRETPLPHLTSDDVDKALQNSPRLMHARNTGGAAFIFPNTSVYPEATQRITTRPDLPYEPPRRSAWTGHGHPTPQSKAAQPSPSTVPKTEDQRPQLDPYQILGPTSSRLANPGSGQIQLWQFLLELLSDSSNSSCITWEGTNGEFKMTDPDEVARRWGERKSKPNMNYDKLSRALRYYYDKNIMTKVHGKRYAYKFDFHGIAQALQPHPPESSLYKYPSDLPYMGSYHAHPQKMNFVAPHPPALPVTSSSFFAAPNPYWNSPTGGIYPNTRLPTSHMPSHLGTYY
Method in brief: as §1

ELF1 = ELF1 (Homo sapiens, UniProt P32519 1-619)
Chain of ELF1 (P32519 whole entry): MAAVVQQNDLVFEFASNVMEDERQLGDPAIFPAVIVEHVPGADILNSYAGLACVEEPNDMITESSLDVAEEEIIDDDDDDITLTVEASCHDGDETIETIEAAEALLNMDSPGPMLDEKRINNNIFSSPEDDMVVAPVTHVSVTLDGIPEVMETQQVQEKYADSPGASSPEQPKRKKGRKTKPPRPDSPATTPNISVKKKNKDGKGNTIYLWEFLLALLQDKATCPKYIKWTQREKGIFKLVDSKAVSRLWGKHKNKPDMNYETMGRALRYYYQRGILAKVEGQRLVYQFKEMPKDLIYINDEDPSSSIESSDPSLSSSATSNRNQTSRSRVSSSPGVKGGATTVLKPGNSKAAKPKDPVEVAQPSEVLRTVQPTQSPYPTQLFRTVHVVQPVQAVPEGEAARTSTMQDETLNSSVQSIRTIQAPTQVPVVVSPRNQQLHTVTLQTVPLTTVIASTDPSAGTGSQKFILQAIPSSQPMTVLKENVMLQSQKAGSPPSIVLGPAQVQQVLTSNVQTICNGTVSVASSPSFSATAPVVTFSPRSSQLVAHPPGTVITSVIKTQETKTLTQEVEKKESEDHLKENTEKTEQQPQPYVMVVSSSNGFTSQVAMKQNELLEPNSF
Method in brief: as §1

EHF = molecular target: T4, EHF (Homo sapiens, UniProt Q9NZC4 1-300)
T4 sequence: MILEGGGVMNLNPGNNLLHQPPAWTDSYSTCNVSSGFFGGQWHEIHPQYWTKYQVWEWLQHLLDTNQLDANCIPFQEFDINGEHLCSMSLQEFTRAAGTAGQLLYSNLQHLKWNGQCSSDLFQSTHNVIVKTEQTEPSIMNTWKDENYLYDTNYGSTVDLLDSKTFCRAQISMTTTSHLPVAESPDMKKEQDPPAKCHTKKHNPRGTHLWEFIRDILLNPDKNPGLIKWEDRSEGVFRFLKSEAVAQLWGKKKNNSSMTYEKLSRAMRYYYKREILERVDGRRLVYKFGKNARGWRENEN
Method in brief: as §1

SPI1 = SPI1 (Homo sapiens, UniProt P17947 1-270)
Method in brief: as §1

SPIB = SPIB (Homo sapiens, UniProt Q01892 1-262)
Chain of SPIB (Q01892 whole entry): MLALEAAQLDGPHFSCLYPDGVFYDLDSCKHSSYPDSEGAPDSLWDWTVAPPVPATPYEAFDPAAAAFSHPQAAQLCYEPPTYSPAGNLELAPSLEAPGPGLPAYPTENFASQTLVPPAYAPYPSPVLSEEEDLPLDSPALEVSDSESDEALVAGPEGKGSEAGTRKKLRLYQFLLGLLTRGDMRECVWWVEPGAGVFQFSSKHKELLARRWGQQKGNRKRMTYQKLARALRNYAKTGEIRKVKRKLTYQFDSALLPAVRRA
Method in brief: as §1

ELK3 = molecular target: T5, ELK3 (Homo sapiens, UniProt P41970 1-407)
T5 sequence: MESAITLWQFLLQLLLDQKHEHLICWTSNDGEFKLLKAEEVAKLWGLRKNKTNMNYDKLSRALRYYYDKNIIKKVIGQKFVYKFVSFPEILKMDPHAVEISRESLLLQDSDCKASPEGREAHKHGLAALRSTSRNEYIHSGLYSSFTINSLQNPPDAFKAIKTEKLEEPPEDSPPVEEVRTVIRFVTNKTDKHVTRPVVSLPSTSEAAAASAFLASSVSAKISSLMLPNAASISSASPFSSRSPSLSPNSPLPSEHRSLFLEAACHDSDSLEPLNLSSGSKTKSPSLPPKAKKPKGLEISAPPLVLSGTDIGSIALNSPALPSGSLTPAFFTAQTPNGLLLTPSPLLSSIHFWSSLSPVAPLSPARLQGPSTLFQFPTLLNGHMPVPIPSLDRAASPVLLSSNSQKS
Method in brief: as §1

FEV = molecular target: T6, FEV (Homo sapiens, UniProt Q99581 1-238)
T6 sequence: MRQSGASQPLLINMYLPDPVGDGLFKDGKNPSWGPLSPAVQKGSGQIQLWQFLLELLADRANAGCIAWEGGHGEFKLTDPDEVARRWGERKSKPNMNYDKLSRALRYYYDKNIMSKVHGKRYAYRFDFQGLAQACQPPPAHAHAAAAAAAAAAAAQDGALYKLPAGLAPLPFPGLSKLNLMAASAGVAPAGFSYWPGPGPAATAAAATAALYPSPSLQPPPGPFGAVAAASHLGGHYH
Method in brief: as §1

ETV5 = ETV5 (Homo sapiens, UniProt P41161 1-510)
Chain of ETV5 (P41161 whole entry): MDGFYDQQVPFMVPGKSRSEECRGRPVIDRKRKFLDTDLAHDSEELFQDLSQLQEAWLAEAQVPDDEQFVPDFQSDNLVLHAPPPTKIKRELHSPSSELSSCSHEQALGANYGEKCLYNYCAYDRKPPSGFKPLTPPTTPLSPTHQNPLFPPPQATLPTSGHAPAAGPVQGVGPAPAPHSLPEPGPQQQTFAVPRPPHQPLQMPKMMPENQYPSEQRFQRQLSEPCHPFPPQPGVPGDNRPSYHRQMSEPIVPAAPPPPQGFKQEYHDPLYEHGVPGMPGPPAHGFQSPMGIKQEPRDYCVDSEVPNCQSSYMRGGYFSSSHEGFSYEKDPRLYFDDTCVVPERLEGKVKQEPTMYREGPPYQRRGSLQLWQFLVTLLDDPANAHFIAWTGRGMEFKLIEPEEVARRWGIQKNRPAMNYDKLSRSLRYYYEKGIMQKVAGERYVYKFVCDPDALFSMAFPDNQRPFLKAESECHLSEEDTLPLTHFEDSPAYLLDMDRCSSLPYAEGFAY
Method in brief: as §1

SPIC = molecular target: T7, SPIC (Homo sapiens, UniProt Q8N5J4 1-248)
T7 sequence: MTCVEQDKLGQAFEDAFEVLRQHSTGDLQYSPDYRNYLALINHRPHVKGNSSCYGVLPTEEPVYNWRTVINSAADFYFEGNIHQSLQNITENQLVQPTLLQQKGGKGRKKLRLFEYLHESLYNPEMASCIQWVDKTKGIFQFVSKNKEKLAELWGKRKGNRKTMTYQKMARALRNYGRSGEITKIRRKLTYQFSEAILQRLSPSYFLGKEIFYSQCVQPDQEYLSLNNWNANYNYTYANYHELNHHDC
Method in brief: as §1

ELF4 = ELF4 (Homo sapiens, UniProt Q99607 1-663)
Chain of ELF4 (Q99607 whole entry): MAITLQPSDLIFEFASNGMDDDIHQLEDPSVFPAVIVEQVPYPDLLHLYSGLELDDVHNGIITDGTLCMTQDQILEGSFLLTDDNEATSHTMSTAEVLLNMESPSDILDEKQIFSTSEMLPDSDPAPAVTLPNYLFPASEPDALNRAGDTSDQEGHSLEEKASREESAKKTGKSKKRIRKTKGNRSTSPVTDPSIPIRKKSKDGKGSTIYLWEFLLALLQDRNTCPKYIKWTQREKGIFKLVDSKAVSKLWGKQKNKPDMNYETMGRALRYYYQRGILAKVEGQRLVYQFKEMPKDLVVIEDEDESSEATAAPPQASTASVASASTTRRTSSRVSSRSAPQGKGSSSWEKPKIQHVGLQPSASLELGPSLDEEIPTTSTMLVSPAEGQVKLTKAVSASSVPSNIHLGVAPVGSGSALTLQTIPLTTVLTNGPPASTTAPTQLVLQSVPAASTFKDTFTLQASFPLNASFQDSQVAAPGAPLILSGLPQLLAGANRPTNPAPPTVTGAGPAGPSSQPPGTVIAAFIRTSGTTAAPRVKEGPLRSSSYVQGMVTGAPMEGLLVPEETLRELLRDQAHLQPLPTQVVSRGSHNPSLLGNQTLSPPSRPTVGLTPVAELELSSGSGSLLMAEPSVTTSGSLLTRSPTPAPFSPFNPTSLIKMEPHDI
Method in brief: as §1

ELK4 = molecular target: T8, ELK4 (Homo sapiens, UniProt P28324-2 1-405)
T8 sequence: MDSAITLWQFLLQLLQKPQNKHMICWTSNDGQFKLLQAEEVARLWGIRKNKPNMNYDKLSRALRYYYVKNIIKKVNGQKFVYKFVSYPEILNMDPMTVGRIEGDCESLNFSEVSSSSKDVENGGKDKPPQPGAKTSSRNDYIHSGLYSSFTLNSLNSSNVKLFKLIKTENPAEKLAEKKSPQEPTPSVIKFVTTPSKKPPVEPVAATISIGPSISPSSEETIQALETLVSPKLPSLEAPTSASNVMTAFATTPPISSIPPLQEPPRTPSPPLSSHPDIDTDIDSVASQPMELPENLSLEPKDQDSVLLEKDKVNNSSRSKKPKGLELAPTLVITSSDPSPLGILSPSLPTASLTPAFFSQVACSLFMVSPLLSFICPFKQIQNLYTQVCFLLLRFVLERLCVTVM
Method in brief: as §1

ETV2 = molecular target: T9, ETV2 (Homo sapiens, UniProt O00321 1-342)
T9 sequence: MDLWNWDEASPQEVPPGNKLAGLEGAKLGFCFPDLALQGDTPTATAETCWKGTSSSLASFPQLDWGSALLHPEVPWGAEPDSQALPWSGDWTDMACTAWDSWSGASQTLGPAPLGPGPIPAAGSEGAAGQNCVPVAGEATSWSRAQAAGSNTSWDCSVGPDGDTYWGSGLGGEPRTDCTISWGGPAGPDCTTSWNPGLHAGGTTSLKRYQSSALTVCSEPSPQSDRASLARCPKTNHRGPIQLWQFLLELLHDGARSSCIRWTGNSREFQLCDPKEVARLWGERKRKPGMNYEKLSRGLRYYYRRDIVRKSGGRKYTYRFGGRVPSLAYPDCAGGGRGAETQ
Method in brief: as §1

ELF3 = molecular target: T10, ELF3 (Homo sapiens, UniProt P78545 1-371)
T10 sequence: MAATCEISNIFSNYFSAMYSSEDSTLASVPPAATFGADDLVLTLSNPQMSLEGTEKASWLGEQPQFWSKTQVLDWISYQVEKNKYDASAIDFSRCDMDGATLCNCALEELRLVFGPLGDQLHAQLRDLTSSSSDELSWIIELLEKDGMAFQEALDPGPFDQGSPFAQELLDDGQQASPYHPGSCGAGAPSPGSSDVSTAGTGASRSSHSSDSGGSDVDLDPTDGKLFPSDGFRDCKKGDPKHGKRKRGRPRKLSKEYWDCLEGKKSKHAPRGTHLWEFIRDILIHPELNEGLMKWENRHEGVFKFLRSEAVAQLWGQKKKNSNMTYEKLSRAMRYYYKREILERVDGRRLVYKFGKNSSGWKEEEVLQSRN
Method in brief: as §1

ETV1 = ETV1 (Homo sapiens, UniProt P50549 1-477)
Chain of ETV1 (P50549 whole entry): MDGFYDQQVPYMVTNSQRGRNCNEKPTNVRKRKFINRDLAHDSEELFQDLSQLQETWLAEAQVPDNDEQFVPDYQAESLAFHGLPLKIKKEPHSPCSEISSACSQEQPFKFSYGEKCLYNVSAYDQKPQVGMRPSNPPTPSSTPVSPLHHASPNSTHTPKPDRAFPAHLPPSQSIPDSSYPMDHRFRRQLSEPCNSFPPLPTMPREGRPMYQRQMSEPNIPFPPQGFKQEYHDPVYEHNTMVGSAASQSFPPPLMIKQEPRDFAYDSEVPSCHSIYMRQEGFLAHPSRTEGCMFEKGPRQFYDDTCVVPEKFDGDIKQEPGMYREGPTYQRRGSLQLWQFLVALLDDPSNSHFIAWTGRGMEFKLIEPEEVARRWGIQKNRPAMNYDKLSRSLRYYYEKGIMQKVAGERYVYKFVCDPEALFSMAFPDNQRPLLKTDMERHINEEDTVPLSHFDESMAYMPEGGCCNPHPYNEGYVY
Method in brief: as §1

Sequence	binding signal (FLI1)	binding signal (ELK1)	binding signal (ERG)	binding signal (ELF1)	binding signal (EHF)	binding signal (SPI1)	binding signal (SPIB)	binding signal (ELK3)	binding signal (FEV)	binding signal (ETV5)	binding signal (SPIC)	binding signal (ELF4)	binding signal (ELK4)	binding signal (ETV2)	binding signal (ELF3)	binding signal (ETV1)
CCGGTC	1.17 fold enrichment (6-mer frequency, TF over GST control)	1.18 fold enrichment (6-mer frequency, TF over GST control)	1.3 fold enrichment (6-mer frequency, TF over GST control)	1.14 fold enrichment (6-mer frequency, TF over GST control)	1.1 fold enrichment (6-mer frequency, TF over GST control)	1.01 fold enrichment (6-mer frequency, TF over GST control)	1.08 fold enrichment (6-mer frequency, TF over GST control)	1.18 fold enrichment (6-mer frequency, TF over GST control)	1.62 fold enrichment (6-mer frequency, TF over GST control)	1.22 fold enrichment (6-mer frequency, TF over GST control)	1.01 fold enrichment (6-mer frequency, TF over GST control)	1.08 fold enrichment (6-mer frequency, TF over GST control)	1.18 fold enrichment (6-mer frequency, TF over GST control)	1.08 fold enrichment (6-mer frequency, TF over GST control)	1.14 fold enrichment (6-mer frequency, TF over GST control)	1.17 fold enrichment (6-mer frequency, TF over GST control)
ATAGGT	1.08 fold enrichment (6-mer frequency, TF over GST control)	1.01 fold enrichment (6-mer frequency, TF over GST control)	1.01 fold enrichment (6-mer frequency, TF over GST control)	–	1.04 fold enrichment (6-mer frequency, TF over GST control)	1.01 fold enrichment (6-mer frequency, TF over GST control)	1.04 fold enrichment (6-mer frequency, TF over GST control)	–	–	1.08 fold enrichment (6-mer frequency, TF over GST control)	1.01 fold enrichment (6-mer frequency, TF over GST control)	1.01 fold enrichment (6-mer frequency, TF over GST control)	1.02 fold enrichment (6-mer frequency, TF over GST control)	1.11 fold enrichment (6-mer frequency, TF over GST control)	1.11 fold enrichment (6-mer frequency, TF over GST control)	1.03 fold enrichment (6-mer frequency, TF over GST control)
TGCTGT	1.03 fold enrichment (6-mer frequency, TF over GST control)	1 fold enrichment (6-mer frequency, TF over GST control)	–	1.09 fold enrichment (6-mer frequency, TF over GST control)	1.13 fold enrichment (6-mer frequency, TF over GST control)	–	1 fold enrichment (6-mer frequency, TF over GST control)	–	1.01 fold enrichment (6-mer frequency, TF over GST control)	1.06 fold enrichment (6-mer frequency, TF over GST control)	1.18 fold enrichment (6-mer frequency, TF over GST control)	1.06 fold enrichment (6-mer frequency, TF over GST control)	1.19 fold enrichment (6-mer frequency, TF over GST control)	1.15 fold enrichment (6-mer frequency, TF over GST control)	1.12 fold enrichment (6-mer frequency, TF over GST control)	1.17 fold enrichment (6-mer frequency, TF over GST control)
